Source: PubChem BioAssay (NCI)
About 83,000 compounds went through this panel and 20% of them were active in at least one assay; those are over-represented in the sample as a whole.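 96-well plates, one dose, 48 hours. Percent growth reported; active if below 10.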 Values without a mark were called inactive. Calls of active or inactive are those of the source.

Assays:
Test in all cases: NCI-60 one-dose screen, 48 h (100 = growth as untreated, 0 = no growth, -100 = all killed)
Conditions in all cases: 10 µM
[1] = tested on: SK-MEL-2 melanoma
[2] = tested on: SN12C renal
[3] = tested on: UO-31 renal
[4] = tested on: TK-10 renal
[5] = tested on: CAKI-1 renal
[6] = tested on: A498 renal
[7] = tested on: CCRF-CEM leukemia
[8] = tested on: MOLT-4 leukemia
[9] = tested on: SR leukemia
[10] = tested on: RPMI-8226 leukemia
[11] = tested on: OVCAR-8 ovarian
[12] = tested on: OVCAR-5 ovarian
[13] = tested on: OVCAR-4 ovarian
[14] = tested on: SK-OV-3 ovarian
[15] = tested on: IGROV1 ovarian
[16] = tested on: OVCAR-3 ovarian
[17] = tested on: HS 578T breast
[18] = tested on: NCI/ADR-RES ovarian
[19] = tested on: ACHN renal

N#Cc1c(-c2ccccc2)nc(SCC(=O)N2CCOCC2)[nH]c1=O
growth [1]: 107% | growth [2]: 99.1% | growth [3]: 71.9% | growth [4]: 110% | growth [5]: 94.1% | growth [6]: 93.5% | growth [7]: 95.1% | growth [8]: 83.5% | growth [9]: 90.1% | growth [10]: 99% | growth [11]: 99.3% | growth [12]: 103% | growth [13]: 104% | growth [14]: 90.7% | growth [15]: 112% | growth [16]: 110% | growth [17]: 108% | growth [18]: 103%

O=C(Nc1ccc(OCc2nnc(-c3ccccc3)o2)c(F)c1)Nc1ccc(Cl)c(Cl)c1
growth [1]: 72.9% | growth [2]: 64% | growth [3]: 68.5% | growth [4]: 66.2% | growth [5]: 68.4% | growth [6]: 12.4% | growth [7]: 37.6% | growth [8]: 43.8% | growth [9]: 6.91% (active) | growth [10]: 25.5% | growth [11]: 61.6% | growth [12]: 93.4% | growth [13]: 50.6% | growth [14]: 89.6% | growth [15]: 57.7% | growth [16]: 53.6% | growth [17]: 63.2% | growth [18]: 58.6%

Cn1c([N+](=O)[O-])cnc1/C=C1\Oc2ccc(Br)cc2C1=O
growth [1]: -49% (active) | growth [2]: -2.34% (active) | growth [3]: -38.4% (active) | growth [4]: -33.3% (active) | growth [19]: -41.6% (active) | growth [5]: -21.6% (active) | growth [6]: -29.7% (active) | growth [8]: -14.1% (active) | growth [10]: 6.2% (active) | growth [11]: -11.3% (active) | growth [12]: -19.1% (active) | growth [13]: 3.03% (active) | growth [14]: -7.97% (active) | growth [15]: -21.6% (active) | growth [16]: -37.3% (active) | growth [17]: -17.8% (active) | growth [18]: 6.72% (active)

C=CCN1C(=O)/C(=C\c2ccc3c(c2)CCC3)SC1=S
growth [1]: 94.6% | growth [2]: 102% | growth [3]: 85.6% | growth [4]: 108% | growth [5]: 97.5% | growth [6]: 98.9% | growth [7]: 103% | growth [8]: 85.9% | growth [9]: 93.1% | growth [10]: 91.9% | growth [11]: 104% | growth [12]: 99.8% | growth [13]: 106% | growth [14]: 98.6% | growth [15]: 106% | growth [16]: 109% | growth [17]: 112% | growth [18]: 105%

CN1CCN(c2nc(-c3cccnc3)nc3sc4c(c23)CCCCCC4)CC1
growth [1]: 114% | growth [2]: 90.8% | growth [3]: 75% | growth [4]: 108% | growth [5]: 86.7% | growth [6]: 99.3% | growth [7]: 92.4% | growth [8]: 39.6% | growth [9]: 34.2% | growth [10]: 80.6% | growth [11]: 95.1% | growth [12]: 104% | growth [13]: 80.8% | growth [14]: 97.2% | growth [15]: 102% | growth [16]: 95.8% | growth [17]: 85.3% | growth [18]: 89.3%

COc1cc(C(c2c[nH]c3ccccc23)N2CCCC2)ccc1OCc1ccccc1 (stereo not drawn)
growth [1]: 81.6% | growth [2]: 74.9% | growth [3]: 24.7% | growth [4]: 76.6% | growth [19]: 73.2% | growth [5]: 53.3% | growth [6]: 71.6% | growth [8]: 26.1% | growth [9]: 34.9% | growth [10]: 32.3% | growth [11]: 80.4% | growth [12]: 97.1% | growth [13]: 91.8% | growth [14]: 89.5% | growth [15]: 48.1% | growth [16]: 75.5% | growth [17]: 57.2% | growth [18]: 76.5%

O=C(/C=C/c1nnc2n(Cc3ccccc3)c(=O)c3c4c(sc3n12)CCCC4)c1ccccc1
growth [1]: 107% | growth [2]: 96.7% | growth [3]: 80% | growth [4]: 136% | growth [19]: 125% | growth [5]: 44.6% | growth [6]: 112% | growth [8]: -3.6% (active) | growth [10]: 1.69% (active) | growth [11]: 19.3% | growth [12]: 115% | growth [13]: 112% | growth [14]: 108% | growth [16]: 68.4% | growth [17]: 110% | growth [18]: 85.8%

COc1cc(CSc2nc3ccc(Cl)cc3c(=O)n2Cc2ccccc2)cc(OC)c1OC
growth [1]: 21.4% | growth [2]: 38.6% | growth [3]: 27.1% | growth [4]: 73.6% | growth [19]: 40.3% | growth [5]: 26.7% | growth [6]: 24% | growth [7]: 28.5% | growth [8]: 29.4% | growth [10]: 68.7% | growth [11]: 53% | growth [12]: 46.7% | growth [13]: 52% | growth [15]: 35.3% | growth [16]: -0.909% (active) | growth [17]: 30.5% | growth [18]: 14%

COc1ccc(Nc2ccnc(N3CCN(c4ccnc5cc(Cl)ccc45)CC3)n2)cc1
growth [1]: -19.3% (active) | growth [2]: 14.1% | growth [3]: -1.7% (active) | growth [4]: 4.85% (active) | growth [19]: 11.2% | growth [5]: 6.78% (active) | growth [6]: -6.15% (active) | growth [8]: -48.9% (active) | growth [9]: 1.29% (active) | growth [10]: -23.1% (active) | growth [11]: 0.239% (active) | growth [12]: 9.98% (active) | growth [13]: 10.7% | growth [14]: 12.7% | growth [15]: -0.0353% (active) | growth [16]: 15.8% | growth [17]: 10.4% | growth [18]: -2.96% (active)
